The target in assay [1] is Rap guanine nucleotide exchange factor 3 (Homo sapiens) (UniProt O95398). The experiment in a line: Confirmatory qHTS for agonist of cAMP-regulated guanine nucleotide exchange factor 3 (EPAC1) (AID 1645881). Also: nearly all actives have a fitted effect of over 75% in size. Also: potency is read from the fitted curve at half-maximal effect. A general note: Quantitative high-throughput screening tests each substance at several concentrations.
The target in assay [2] is Rap guanine nucleotide exchange factor 4 (Homo sapiens) (UniProt Q8WZA2). Kind of assay: Confirmatory qHTS for agonist of cAMP-regulated guanine nucleotide exchange factor 4 (EPAC2) (AID 1645884).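 Also: nucleotide exchange releases bodipy-GDP from Rap1 and this lowers its fluorescence; nearly all actives have a fitted effect of over 65% in size.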 Also: potency is read from the fitted curve at half-maximal effect.
Sequence of Rap guanine nucleotide exchange factor 4 (Homo sapiens) (Q8WZA2 whole entry, looked up): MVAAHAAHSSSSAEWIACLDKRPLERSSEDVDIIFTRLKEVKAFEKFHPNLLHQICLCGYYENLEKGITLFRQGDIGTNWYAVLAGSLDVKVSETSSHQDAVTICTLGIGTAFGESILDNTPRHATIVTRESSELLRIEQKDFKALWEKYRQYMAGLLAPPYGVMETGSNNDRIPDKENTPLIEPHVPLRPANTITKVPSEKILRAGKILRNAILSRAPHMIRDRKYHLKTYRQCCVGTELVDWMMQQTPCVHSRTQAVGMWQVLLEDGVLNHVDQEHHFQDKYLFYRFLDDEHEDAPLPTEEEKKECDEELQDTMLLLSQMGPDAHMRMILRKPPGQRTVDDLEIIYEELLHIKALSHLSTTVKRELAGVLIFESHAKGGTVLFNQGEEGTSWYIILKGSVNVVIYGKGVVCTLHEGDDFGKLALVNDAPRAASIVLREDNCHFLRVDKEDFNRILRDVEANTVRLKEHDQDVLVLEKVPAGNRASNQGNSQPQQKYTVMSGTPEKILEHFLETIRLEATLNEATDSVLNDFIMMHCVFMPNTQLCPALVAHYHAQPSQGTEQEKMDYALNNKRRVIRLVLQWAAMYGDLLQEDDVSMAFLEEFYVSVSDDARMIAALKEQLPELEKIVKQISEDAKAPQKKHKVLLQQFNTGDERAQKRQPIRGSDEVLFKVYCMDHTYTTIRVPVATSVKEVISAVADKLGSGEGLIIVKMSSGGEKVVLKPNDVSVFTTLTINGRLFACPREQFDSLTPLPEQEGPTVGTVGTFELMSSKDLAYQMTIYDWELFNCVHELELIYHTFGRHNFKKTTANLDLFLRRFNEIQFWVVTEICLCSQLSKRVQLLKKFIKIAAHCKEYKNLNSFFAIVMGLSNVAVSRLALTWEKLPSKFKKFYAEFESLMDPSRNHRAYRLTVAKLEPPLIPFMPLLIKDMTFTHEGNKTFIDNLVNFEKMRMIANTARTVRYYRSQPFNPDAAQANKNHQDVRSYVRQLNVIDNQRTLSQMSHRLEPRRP
Assay [3] shares this target. Kind of assay: Confirmatory qHTS for antagonist of cAMP-regulated guanine nucleotide exchange factor 4 (EPAC2) (AID 1645885). Also: nearly all actives have a fitted effect of over 25% in size.
For assay [4], the target named is Rap guanine nucleotide exchange factor 3 (Homo sapiens) (UniProt O95398). The experiment in a line: Counterscreen qHTS for antagonist of cAMP-regulated guanine nucleotide exchange factor 3 (EPAC1) (AID 1645888).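 Also: fluorescence loss as bound BODIPY-GDP is released from Rap1B.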 The procedure, abridged:
(§1)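 Rap1B–BODIPY-GDP (250 nM) with 50 uM GDP; compounds pin-transferred to 9.74 nM–152 uM final (activator) or from 7.32 nM upwards (inhibitor). Fluorescence Ex/Em 480/540 nm read at 5 and 30 min, then after adding cAMP or buffer, at room temperature.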
On the technique in general: The purpose of a counterscreen is to sort out artefacts and off-target activity.

Assay [5] shares this target. Kind of assay: Counterscreen qHTS for agonist of cAMP-regulated guanine nucleotide exchange factor 3 (EPAC1) (AID 1645889). Also: nearly all actives have a fitted effect of over 40% in size. Also: potency is read from the fitted curve at half-maximal effect. The method in brief: as §1

Inconclusive results are not listed. Unmarked numbers belong to inactive results. Calls of active or inactive are those of the source. Calls follow the shape of the dose curve; as a rule, active = well fitted curve in the direction sought with a large enough effect; inconclusive = small, poorly fitted or top-dose-only effect, or another doubt; inactive = no such curve, though single readings can be large; an effect the other way counts as inactive or inconclusive.

Sequence of Rap guanine nucleotide exchange factor 3 (Homo sapiens) (O95398 whole entry, looked up): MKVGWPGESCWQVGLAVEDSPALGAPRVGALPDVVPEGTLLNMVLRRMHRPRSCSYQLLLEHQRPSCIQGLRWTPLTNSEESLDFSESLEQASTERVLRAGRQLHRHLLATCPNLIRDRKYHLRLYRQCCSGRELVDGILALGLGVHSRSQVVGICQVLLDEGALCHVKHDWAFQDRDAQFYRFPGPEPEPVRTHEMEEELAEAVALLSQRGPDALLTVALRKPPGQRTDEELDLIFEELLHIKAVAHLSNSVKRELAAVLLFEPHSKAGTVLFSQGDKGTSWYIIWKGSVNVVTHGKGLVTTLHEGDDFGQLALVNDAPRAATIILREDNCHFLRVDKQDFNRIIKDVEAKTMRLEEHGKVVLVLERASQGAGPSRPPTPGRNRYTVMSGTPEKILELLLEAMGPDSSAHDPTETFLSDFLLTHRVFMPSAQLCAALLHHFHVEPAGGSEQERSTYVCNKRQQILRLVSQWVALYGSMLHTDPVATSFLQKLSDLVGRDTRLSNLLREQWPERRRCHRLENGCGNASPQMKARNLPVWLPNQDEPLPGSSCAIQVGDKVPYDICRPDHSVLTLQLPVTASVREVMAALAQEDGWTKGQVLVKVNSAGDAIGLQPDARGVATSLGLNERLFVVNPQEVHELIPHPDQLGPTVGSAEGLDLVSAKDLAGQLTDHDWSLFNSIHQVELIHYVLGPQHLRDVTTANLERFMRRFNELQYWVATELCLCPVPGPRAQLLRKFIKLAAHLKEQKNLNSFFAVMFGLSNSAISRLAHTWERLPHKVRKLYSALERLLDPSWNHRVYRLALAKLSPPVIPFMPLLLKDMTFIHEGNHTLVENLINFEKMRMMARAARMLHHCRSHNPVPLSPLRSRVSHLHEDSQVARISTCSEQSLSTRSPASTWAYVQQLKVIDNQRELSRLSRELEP

In the case of `C=CCN(c1ccccc1)S(=O)(=O)c1cccc(C(=O)N2CC(C)CC(C)C2)c1` (stereo not drawn), the Potency entry in assay [1], in assay [2], in assay [3] and in assay [4] was “inactive” each time.
In the case of `CCOc1cc(CNc2ccc(O)cc2)cc(Br)c1OCc1ccccc1`, the Potency entry in assay [1], in assay [2] and in assay [4] was “inactive” each time. In assay [3], the outcome is “inactive [at 12.7 µM]”.
With `CC(C)c1ccc(N(C(=O)c2csnn2)C(C(=O)NC(C)(C)C)c2cccnc2)cc1` (stereo not drawn), the Potency result in assay [1], in assay [2], in assay [3], in assay [4] and in assay [5] was “inactive” throughout.
As to `CN1/C(=C\C=C(/C#N)C(=O)Nc2ccccc2F)C(C)(C)c2ccccc21`, the Potency was 100 µM (active) in assay [1], 100 µM (active) in assay [2] and 14.1 µM (active) in assay [5]. Moreover, the Potency entry in assay [3] and in assay [4] was “inactive” in each case.

The record behind these values is PubChem BioAssay (NCATS).
